Assays:
Assay type in all cases: functional
[1] = target: Solute carrier family 2, facilitated glucose transporter member 1 (Homo sapiens) (UniProt P11166); test: ST_JUDE_LEISH: Cytotoxicity at 2uM final concentration against transgenic Leishmania Mexicana promastigotes LmGLUT1 that are glucose transport deficient and complemented with the human glucose transporter GLUT1. Activity is measured by DNA content using SYBR green in vitro
[2] = target: Hexose transporter 1 (Plasmodium falciparum) (UniProt O97467); test: ST_JUDE_LEISH: Cytotoxicity at 2uM final concentration against transgenic Leishmania Mexicana promastigotes LmPfHT that are glucose transport deficient and complemented with the Plasmodium falciparum hexose transporter. Activity is measured by DNA content using SYBR green in vitro
[3] = target: Glucose transporter (Leishmania mexicana) (UniProt O61059); test: ST_JUDE_LEISH: Cytotoxicity at 2uM final concentration against transgenic Leishmania Mexicana promastigotes LmGT2 that are glucose transport deficient and complemented with the L. Mexicana glucose transporter 2. Activity is measured by DNA content using SYBR green in vitro

Solute carrier family 2, facilitated glucose transporter member 1 (Homo sapiens), sequence (P11166 whole entry): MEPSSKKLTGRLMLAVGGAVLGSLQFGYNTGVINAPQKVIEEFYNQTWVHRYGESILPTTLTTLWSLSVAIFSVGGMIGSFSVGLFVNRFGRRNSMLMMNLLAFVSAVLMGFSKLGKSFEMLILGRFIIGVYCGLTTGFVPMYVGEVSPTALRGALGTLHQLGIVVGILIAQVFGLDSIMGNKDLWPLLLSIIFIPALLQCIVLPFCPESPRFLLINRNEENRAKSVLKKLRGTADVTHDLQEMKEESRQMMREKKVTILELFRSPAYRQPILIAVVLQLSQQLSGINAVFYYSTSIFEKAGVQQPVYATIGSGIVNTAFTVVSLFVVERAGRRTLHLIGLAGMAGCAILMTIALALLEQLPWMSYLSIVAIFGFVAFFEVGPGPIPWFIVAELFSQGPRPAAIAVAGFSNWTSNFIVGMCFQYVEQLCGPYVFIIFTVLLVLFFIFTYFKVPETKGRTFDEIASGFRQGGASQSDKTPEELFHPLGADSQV

SMILES | inhibition [1] | inhibition [2] | inhibition [3]
O=C(CCC1CCCC1)N(Cc1ccc(-c2ccc(CNCCc3ccccn3)cc2)cc1)CC1CCCCN1 (configuration not stated) | 15.2% | 4.22% | 1.88%
Cc1ccc(C)c(CC(=O)N2CCC(n3c(C)nc4ccc(F)cc43)CC2)c1 | 4.03% | 3.03% | 2.07%
COc1ccccc1C1CCN(C2CCC(NC(=O)/C=C/c3cc(F)c(F)cc3F)CC2)CC1 (configuration not stated) | 2.17% | 2.98% | 2.21%
CCCCCN1CCC(NC(=O)c2ccc(C(=O)Nc3ccc(C(C)C)cc3)cc2)C1 (configuration not stated) | 1.74% | 1.41% | 1.46%
Cc1ccc(Nc2nc(C)cc(NC3CC3)n2)cc1 | 8.73% | 6.75% | 7%
CNc1ccc(CNCc2ccc(-c3ccc(-c4nc5cc(F)ccc5[nH]4)cc3)cc2)cc1 | 3.2% | -0.46% | -0.33%
COc1ccc(CN2CCC(NCc3cccc([N+](=O)[O-])c3)CC2)cc1 | 5.28% | 7.16% | 6.36%
Cc1cc(C)c(C)c(OCCCON2C(=N)N=C(N)NC2(C)C)c1C | 1.55% | -0.22% | 2.17%
CCOc1ccc(-c2nonc2NC(=O)CC(C)C)cc1OCC | -0.61% | -0.84% | -1.25%
CC(C)(C)c1ccc(-c2cc3c(ccc4nc(N)nc(N)c43)[nH]2)cc1 | 1.02% | 1.64% | -0.3%
COc1ccc(Nc2nc(NC3CCN(C)CC3)cc(-c3ccc(OC)cc3)n2)cc1 | 2.07% | 2.61% | 2.87%
Cc1cc(C(=O)Nc2ccc(-c3ccccc3)cc2)no1 | 2.6% | 0.53% | 0.52%
Cc1cn(CC(=O)Nc2cccc(-c3cccc(-c4nc5cccc(C)c5[nH]4)c3)c2)c(=O)[nH]c1=O | 4.43% | 3.47% | 5.03%
CCOC(=O)CCCc1cc(NC2CCN(C)CC2)nc(Nc2ccc(OC)cc2)n1 | -0.13% | 0.24% | 1.72%
O=C(c1ccc(Cl)cc1Cl)N1CCCC(C(F)(F)F)C1 (configuration not stated) | 8.69% | 11.4% | 10.3%
COc1ccc2nccc([C@@H](O)CN3CCC(NCc4ccc5c(c4)OCCO5)CC3)c2c1 | 6.76% | 5.93% | 0.41%
COc1cc(Cc2cnc(N)nc2N)cc(OCCCC(=O)O)c1OC | 2.98% | 1.62% | 1.78%
COc1cc(CCN(C)Cc2ccc(OC)c(OC)c2)ccc1NC(=O)c1cccc2c(O)c3cccc(F)c3nc12 | 3.49% | 1.84% | 3.27%
Cn1nccc1C(=O)NCCNCc1ccc(-c2ccc(-c3nc4cc(C(F)(F)F)ccc4[nH]3)s2)cc1 | 0.47% | -0.52% | 0.87%
O=C(NCCCCCN1CCC(c2c[nH]c3ccccc23)CC1)Nc1cccc(Br)c1 | 8.56% | 7.56% | 5.45%
Oc1ccc2nc(NCCCc3ccccc3)nc(NCCCc3ccccc3)c2c1 | 28.4% | 20.7% | 11.1%
Cc1ccc2c(=NN=Cc3ccc(N(C)C)cc3)cc(C)[nH]c2c1 | 1.24% | 2.71% | -5.38%

SMILES | inhibition [1] | inhibition [2] | inhibition [3]
Nc1nc(N)c2c(Cl)c(CNc3cccc(C(=O)O)c3)ccc2n1 | 3.95% | 2.84% | 3.26%
N#Cc1ccc2c(c1)CCN(CCC1CCC(NC(=O)c3cc4ccc(Cl)cc4[nH]3)CC1)C2 (configuration not stated) | 1.73% | -0.22% | -0.76%
CCCCCCN1CCC(NCc2ccc(C)cc2)CC1 | 12.6% | 16% | 17.6%
Cc1cc(N[C@@H](CC(C)C)C(=O)NCc2cccc(F)c2)nc(NCC2CCCCC2)n1 | 5.8% | 4.61% | 2.2%
CCCOc1ccc(C(F)(F)F)cc1NC(=O)c1nc2nc(C)cc(C)n2n1 | 6.01% | 5.05% | 1.31%
N#Cc1ccc2c(c1)CCN(CCC1CCC(NC(=O)/C=C/c3cccc4cc[nH]c34)CC1)CC2 (configuration not stated) | 8.95% | 9.87% | 3.01%
O=C(Nc1cccc(C(F)(F)F)c1)c1ccc(S(=O)(=O)NC2CCN(CC3CCCCC3)C2)cc1 (configuration not stated) | 3.79% | 3.31% | 4.54%
O=C(Nc1cccc(-c2csc(-c3nc4ccccc4[nH]3)c2)c1)c1ccoc1 | 3.4% | 3.05% | 1.11%
COc1cc2c(cc1C=CC(=O)N1CCN(Cc3nc(O)c4c(C)c(C)sc4n3)CC1)OC(C)C2 (configuration not stated) | 1.98% | 3.73% | 2.08%
CC(C)NCc1ccc(-c2ccc(-c3nc4cc(F)ccc4[nH]3)cc2)cc1 | 7.9% | 8.81% | 6.75%
Cc1ccccc1CCNC(=O)c1cnc(N2CCN(c3ccncc3)CC2)c(Cl)c1 | 79% | 81.9% | 84.2%
O=C(/C=C/c1ccc(Cl)c(Cl)c1)NCCCCCN1CCC(c2n[nH]c(-c3ccccc3)c2Br)CC1 | 1.29% | -2.38% | 0.22%
N=C(N)Nc1ccc(OCCCCCOc2ccc(NC(=N)N)c(Cl)c2)cc1Cl | -0.79% | -1.31% | -2.62%
CCN(CC)c1ccc(C(c2ccc(N(CC)CC)cc2)c2ccc([N+](=O)[O-])cc2)cc1 | 15.3% | 10.4% | 8.28%
CN(C)CCNC(=O)c1ccc2c(c1)n(C1CCN(S(=O)(=O)c3ccc(-c4ccccc4)cc3)CC1)c(=O)n2CC1CCCCC1 | -1.79% | -0.94% | -1.74%
C=CCn1c(C)cc(C(=O)COc2ccc(S(=O)(=O)N3CCOCC3)cc2[N+](=O)[O-])c1C | 2.97% | 0.91% | 0.84%
Cc1nn(CC(C)C)c2sc(C(=O)Nc3nc(-c4ccccn4)cs3)cc12 | 3.49% | 3.41% | 2.33%
Cc1ccc(-c2nnc(Nc3ccc(CC(N)=O)cc3)c3ccccc23)cc1S(=O)(=O)NCC1CCCO1 (configuration not stated) | 6.25% | 7.99% | 2.36%
CCN(CCCN1CCCCC1)c1cc(C)nc(Nc2cccc3c2CCCC3)n1 | 3.95% | 2.39% | 1.57%
CCNC(=O)Nc1cccc(-c2ccc(-c3nc4cccc(C)c4[nH]3)s2)c1 | 1.49% | 1.4% | 0.03%
CCCC(C)N(Cc1ccc(C(C)(C)C)cc1)C(=O)c1cccc(C#N)c1 (configuration not stated) | -1.28% | 0.07% | -1.38%
O=C(NCCN1CCCCC1)N1CCCN(c2ncnc3cc(-c4ccccc4)sc23)CC1 | 2.21% | 1.64% | 2.05%

From ChEMBL document CHEMBL3433997, “St. Jude Leishmania screening dataset” (2016)
